In the library only some 1.5% were active in any assay of this set; here they are far more common.
RAD52 inh: RAD52 DNA annealing inhibitors, primary screen, biochemical, FRET, single point, set 2 | DNA repair protein RAD52 homolog (Homo sapiens), P43351 | recombinant RAD52 DNA annealing, FRET fluorescence | inhibition, % at 18.7 µM | 360,000 compounds, 0.46% hits;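 active means every replicate showing at least 50% inhibition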
NSD2 inh: NSD2 histone methyltransferase inhibitors, primary screen, biochemical, AlphaScreen, single concentration, set 2; Histone-lysine N-methyltransferase NSD2 (Homo sapiens), O96028; NSD2 peptide methylation, 120 min; inhibition, % at 12.5 µM; 310,000 compounds, 0.54% hits; AID 743445, 2014; in the data active means inhibition above about 50%
Target sequence (O96028 whole entry, looked up): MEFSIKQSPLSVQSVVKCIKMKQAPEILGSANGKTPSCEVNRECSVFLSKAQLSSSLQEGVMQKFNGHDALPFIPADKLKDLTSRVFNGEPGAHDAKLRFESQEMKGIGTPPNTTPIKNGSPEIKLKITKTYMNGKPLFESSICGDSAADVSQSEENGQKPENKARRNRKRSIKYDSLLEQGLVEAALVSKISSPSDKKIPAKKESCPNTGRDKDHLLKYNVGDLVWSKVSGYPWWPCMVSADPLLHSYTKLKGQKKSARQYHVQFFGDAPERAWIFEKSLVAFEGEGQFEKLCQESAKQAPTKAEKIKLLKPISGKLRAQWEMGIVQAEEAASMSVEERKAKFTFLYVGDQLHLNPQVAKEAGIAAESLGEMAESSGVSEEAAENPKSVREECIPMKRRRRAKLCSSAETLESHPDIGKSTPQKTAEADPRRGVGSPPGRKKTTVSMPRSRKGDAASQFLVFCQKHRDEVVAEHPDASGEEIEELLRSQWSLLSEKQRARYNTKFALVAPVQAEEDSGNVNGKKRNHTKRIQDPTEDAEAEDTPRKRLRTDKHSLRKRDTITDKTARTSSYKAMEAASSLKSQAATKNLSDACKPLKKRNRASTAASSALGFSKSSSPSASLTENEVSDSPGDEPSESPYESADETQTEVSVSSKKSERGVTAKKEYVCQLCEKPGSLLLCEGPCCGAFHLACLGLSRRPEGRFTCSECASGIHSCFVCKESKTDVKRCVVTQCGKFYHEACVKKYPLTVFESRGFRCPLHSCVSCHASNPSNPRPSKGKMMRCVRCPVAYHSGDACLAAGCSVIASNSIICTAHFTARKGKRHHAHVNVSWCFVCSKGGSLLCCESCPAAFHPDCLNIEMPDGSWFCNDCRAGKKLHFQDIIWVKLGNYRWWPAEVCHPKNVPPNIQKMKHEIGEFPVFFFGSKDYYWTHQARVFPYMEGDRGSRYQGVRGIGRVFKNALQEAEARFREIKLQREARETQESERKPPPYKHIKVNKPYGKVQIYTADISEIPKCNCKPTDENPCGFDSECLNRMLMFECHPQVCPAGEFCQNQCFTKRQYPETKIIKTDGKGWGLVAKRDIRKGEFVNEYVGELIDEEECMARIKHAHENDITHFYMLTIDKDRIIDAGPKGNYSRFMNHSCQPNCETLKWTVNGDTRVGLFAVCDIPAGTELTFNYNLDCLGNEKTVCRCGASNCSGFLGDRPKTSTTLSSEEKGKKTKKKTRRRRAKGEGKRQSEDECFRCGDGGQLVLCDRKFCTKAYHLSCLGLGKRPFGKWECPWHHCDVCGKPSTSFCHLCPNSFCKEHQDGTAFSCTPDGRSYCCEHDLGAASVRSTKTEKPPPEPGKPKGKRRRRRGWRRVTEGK
MLL AF4-AF9 inh: inhibitors of AF4 peptide binding to AF9, primary screen, biochemical, AlphaScreen, biotin-AF4 peptide, FLAG-AF9, single point | Protein AF-9 (Homo sapiens), P42568 | inhibition, % at 10 µM | 350,000 compounds, 0.47% hits | AID 651704, 2012;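 active means every replicate reaching a set inhibition limit, whatever the replicate mean, cut at about 25% in these data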;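 further: 0% = plate neutral control median and 100% = total signal loss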
miR-122 sensor: miR-122 Renilla sensor signal increase in Huh7, primary screen, miR-122 inhibitor project, cell-based, single point, plate reader; Huh7 miR-122 Renilla luciferase sensor, 48 h; neutral wells = 0, positive control = 100; 340,000 compounds, 0.3% hits; activation (reporter increase), % at 12.5 µM;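 active means mean replicate activation score at least 90 and every replicate individually at or above 90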;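 further: higher luciferase means less miR-122 activity so hits act as miR-122 inhibitors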
Casp6 inh: human caspase-6 inhibitors, primary screen, biochemical, VEID-R110 fluorescence, single point, set 2 | purified caspase-6, Z-VEID-R110 cleavage fluorescence | P55212 | inhibition, % at 12.5 µM | 350,000 compounds, 0.53% hits | AID 686996, 2013;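 active means mean inhibition across replicates at least about 35%, with every replicate also reaching that limit, limit read from the data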;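 further: 0% = median of neutral control wells and 100% = no fluorescence left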
* marks the source's active call; other numbers are inactive results; [ ] = dose if it differs, or a comment.

For CCC1CCc2sc(C(=O)NNC(=O)c3ccncc3)cc2C1 (configuration not stated) the results were RAD52 inh 0, NSD2 inh 5, MLL AF4-AF9 inh -1 and Casp6 inh 59*.
COc1ccc2c3c([nH]c2c1)[C@@H](CO)N(C(=O)CN(C)C)CC31CCN(Cc2ccccc2Cl)CC1 was read as RAD52 inh 42, MLL AF4-AF9 inh 30* and Casp6 inh -5.
Screening Cc1noc(C)c1S(=O)(=O)N(C)C[C@@H]1Oc2ccc(NC(=O)Nc3ccccc3)cc2CC(=O)N([C@H](C)CO)C[C@@H]1C returned miR-122 sensor 1[16.7 µM].
O=C(C[C@H]1CC[C@H](NC(=O)C2CCOCC2)[C@@H](CO)O1)NCC1CC1 was read as RAD52 inh 0, MLL AF4-AF9 inh -2 and Casp6 inh 2.
`Cc1ccc(C)c(S(=O)(=O)NC(C)CCc2ccccc2)c1` (configuration not stated) gave RAD52 inh 18, NSD2 inh -15, MLL AF4-AF9 inh 3, miR-122 sensor 193* and Casp6 inh 6.
Nc1cc(C(Cl)=C(Cl)Cl)c(S(N)(=O)=O)cc1S(N)(=O)=O was read as RAD52 inh -18, MLL AF4-AF9 inh -1, miR-122 sensor 0 and Casp6 inh 76*.
Screening C[C@@H]1CCCCO[C@H](CN(C)S(=O)(=O)c2ccccc2)[C@H](C)CN([C@H](C)CO)C(=O)c2cc(NC(=O)C3CCCCC3)ccc2O1 returned RAD52 inh -9, MLL AF4-AF9 inh 1, miR-122 sensor -8[16.7 µM] and Casp6 inh 4.
Screening O=C(Nc1ccccc1N1CCCC1)c1ccc([N+](=O)[O-])o1 returned RAD52 inh -13, NSD2 inh 4, MLL AF4-AF9 inh 17, miR-122 sensor 13 and Casp6 inh 7.
Screening CC(=O)c1cccc(CN2CCC(CO)(CCCc3ccccc3)CC2)c1 returned RAD52 inh -11, MLL AF4-AF9 inh -8, miR-122 sensor 17 and Casp6 inh -4.
C[C@@H]1CN([C@@H](C)CO)C(=O)c2cccc(NS(=O)(=O)c3cccs3)c2O[C@@H]1CN(C)Cc1ccccc1 was read as RAD52 inh -29, MLL AF4-AF9 inh 1, miR-122 sensor 11[16.7 µM] and Casp6 inh 1.
For Cc1ccccc1NC(=O)c1ccc(Cl)c(NC(=O)C2CCCC2)c1 the results were NSD2 inh 0.
For CC(C)CC#Cc1ccc([C@@H]2[C@H](CO)N3CCCCN(C(=O)c4ccc5c(c4)OCO5)C[C@@H]23)cc1 the results were RAD52 inh 58*, MLL AF4-AF9 inh 15, miR-122 sensor -4[16.7 µM] and Casp6 inh 0.
CCC(=O)N(C1=C(NC)C(=O)c2ccccc2C1=O)C(C)C was read as RAD52 inh -4, MLL AF4-AF9 inh 0 and Casp6 inh 72*.
`COc1ccc(C#Cc2ccc3c(c2)[C@@H]2[C@@H](CCN2S(=O)(=O)c2cccc(OC)c2)[C@@H](CO)N3C)cc1` gave RAD52 inh 67*, MLL AF4-AF9 inh 0, miR-122 sensor 7[16.7 µM] and Casp6 inh 1.
Cc1[nH]c2c(ccc3cccnc32)c1C was read as RAD52 inh -3, NSD2 inh 5, MLL AF4-AF9 inh 3, miR-122 sensor -2 and Casp6 inh 0.
Cc1cccc(C)c1-n1cccc1/C=C1/C(=N)N2C(=NC1=O)SN=C2S(C)(=O)=O was read as RAD52 inh -39, MLL AF4-AF9 inh -4 and Casp6 inh 8.
Screening Cc1cc(C)c(S(=O)(=O)NCCn2ccc3ccccc32)c(C)c1 returned RAD52 inh -217, MLL AF4-AF9 inh -3, miR-122 sensor 126* and Casp6 inh 0.
Screening CC(=O)c1ccc2c(c1)N(CCCN1CCC(CCO)CC1)c1ccccc1S2 returned RAD52 inh 2, MLL AF4-AF9 inh 6, miR-122 sensor -3 and Casp6 inh 4.
COc1ccc(NC(=O)N2CCCCN3[C@@H](CO)[C@H](c4ccc(-c5ccccc5F)cc4)[C@@H]3C2)cc1 was read as RAD52 inh 60*, MLL AF4-AF9 inh -2, miR-122 sensor 3[16.7 µM] and Casp6 inh 2.
Cc1noc(C)c1S(=O)(=O)N(C)C[C@H]1Oc2ccc(NC(=O)CCCN(C)C)cc2C(=O)N([C@@H](C)CO)C[C@H]1C was read as RAD52 inh -5, MLL AF4-AF9 inh 0, miR-122 sensor -3[16.7 µM] and Casp6 inh -4.
Screening CC(=O)c1cccc(NC(=S)Nc2cccc3ccccc23)c1 returned RAD52 inh -19, NSD2 inh -1, MLL AF4-AF9 inh 3, miR-122 sensor 31 and Casp6 inh 0.
For CC(C)CNC(=O)C1(N2C(=O)c3ccccc3C2=O)CCCC1 the results were NSD2 inh -2 and miR-122 sensor -11.
Screening COc1ccc(S(=O)(=O)N(C)C[C@@H]2OCCCC[C@@H](C)Oc3ccc(NC(=O)CCCN(C)C)cc3C(=O)N([C@@H](C)CO)C[C@H]2C)cc1 returned RAD52 inh 7, MLL AF4-AF9 inh 3, miR-122 sensor -5[16.7 µM] and Casp6 inh -1.
Screening CCn1c(CNC(=O)c2cccs2)n[nH]c1=S returned RAD52 inh -15, MLL AF4-AF9 inh 25*, miR-122 sensor -13 and Casp6 inh 1.
For CCN(C(=O)COC(=O)c1oc2ccccc2c1C)c1c(N)n(Cc2ccccc2)c(=O)[nH]c1=O the results were RAD52 inh -7, NSD2 inh 1, MLL AF4-AF9 inh -4, miR-122 sensor -6 and Casp6 inh 54*.
Fc1ccc2cnc(CCO[C@H]3CCCCO3)cc2c1 was read as RAD52 inh -7, MLL AF4-AF9 inh 49*, miR-122 sensor 0 and Casp6 inh -1.
CCCN1/C(=C2/SC(=S)N(CC)C2=O)C=Cc2ccccc21 was read as NSD2 inh 17 and miR-122 sensor -5.
`CCCC(=O)Nc1ccc2c(c1)C(=O)N(C)[C@@H]1CC[C@H](CC(=O)NCC(F)(F)F)O[C@H]1CO2` gave miR-122 sensor -37[16.7 µM].
For C/C(CC(=O)Nc1cc(C)ccn1)=N\NC(=O)c1cccc(C)c1O the results were RAD52 inh 1, NSD2 inh -2, MLL AF4-AF9 inh 4, miR-122 sensor 48 and Casp6 inh 53*.
Screening O=C(NCC[C@H]1CC[C@H](NS(=O)(=O)c2ccc(Cl)cc2)[C@H](CO)O1)Nc1ccc(F)cc1 returned RAD52 inh 16, MLL AF4-AF9 inh 30* and Casp6 inh -75.

Screening data (PubChem)
